C diff HTS = C. difficile growth inhibition. Clostridium difficile clinical isolate growth, OD600, 24 h; active compounds read low. growth activity, negative = inhibition, % at 16 µg/mL (by protocol). 0.25% of 86,000 active. AID 1259249;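 active = mean growth activity at or below -80% and every replicate also at or below -80%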;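 also: 0% = DMSO wells and -100% = levofloxacin 16 µg/mL wells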
* = called active by the depositor; ! = repeats disagree. Many of the other results were omitted from the sample, so hits are more common in it than they were.

SMILES	C diff HTS
COc1ccc(NC(=O)N(C)C[C@H]2Oc3ncc(C#CCN(C)C)cc3C(=O)N([C@H](C)CO)C[C@H]2C)cc1	-1
COc1ccc(C#Cc2ccc([C@@H]3[C@@H](CO)N4CCCCN(C(=O)Nc5ccc(F)cc5)C[C@H]34)cc2)cc1	32
O=C(C[C@@H]1CC[C@H]2[C@@H](COC[C@@H](O)CN2C(=O)Nc2ccc(Cl)c(Cl)c2)O1)NC1CCC1	-102*!
O=C(Nc1ccccc1F)N1CCCCN2[C@@H](CO)[C@@H](c3ccc(/C=C/c4ccccc4)cc3)[C@@H]2C1	-96*
O=C(Nc1cccc(F)c1)N1C[C@@H]2N[C@H](C1)C2c1ccc(-c2cccnc2)cc1 (stereo partly specified)	11
O=C(Nc1cc(F)ccc1F)N1[C@@H]2CNC[C@H]1C2c1ccc(/C=C/c2ccccc2)cc1 (stereo partly specified)	29
CN1C(=O)c2cc(NC(=O)Cc3ccccc3)ccc2OC[C@@H]2O[C@@H](CC(=O)O)CC[C@H]21	-10
COc1ccc(C#Cc2ccc([C@H]3[C@@H](CO)N4CCCCN(Cc5ccccc5F)C[C@H]34)cc2)cc1	-100*
CN(C)C(=O)c1ccc(-c2ccccc2[C@H]2[C@@H](C#N)N(C(=O)C3CCCCC3)[C@H]2CO)cc1	-9
COc1ccc(C#Cc2ccc3c(c2)[C@@H]2[C@@H](CCN2Cc2nccs2)[C@@H](CO)N3)cc1	-2
CC(C)CC#Cc1ccc([C@@H]2[C@H](CO)N3CCCCN(C(=O)Nc4ccccc4)C[C@@H]23)cc1	-98*
N#Cc1cccc(-c2ccc(C3[C@H]4CNC[C@@H]3N4Cc3cccc(F)c3)cc2)c1 (stereo partly specified)	-6
CO[C@H]1CN(C)C(=O)c2ccc(NC(=O)Nc3ccccc3)cc2OC[C@H](C)NC[C@@H]1C	6
O=C(CC(F)(F)F)N1C[C@H]2[C@@H](c3ccccc31)[C@H](CO)N2C(=O)C1CCOCC1	0
C/C=C/c1ccc(C2[C@H]3CNC[C@@H]2N3C(=O)Nc2ccccc2Cl)cc1 (stereo partly specified)	8
C[C@@H]1CN([C@@H](C)CO)S(=O)(=O)c2ccc(/C=C/c3ccccc3)cc2O[C@@H]1CN(C)Cc1ccc(C(=O)O)cc1	-9
CN(C)C(=O)c1cccc(-c2ccc(C3[C@@H]4CN(Cc5cncnc5)C[C@H]3N4)cc2)c1 (stereo partly specified)	-4
C[C@@H]1CN([C@@H](C)CO)C(=O)Cc2cc(NC(=O)Nc3ccc4c(c3)OCO4)ccc2O[C@@H]1CN(C)Cc1ccc(C(F)(F)F)cc1	-2
COc1ccc(NC(=O)N(C)C[C@@H]2Oc3ncc(C#Cc4cccc(F)c4)cc3C(=O)N([C@H](C)CO)C[C@@H]2C)cc1	10
O=C(Nc1ccc(F)cc1)N1C[C@@H]2N[C@H](C1)C2c1ccc(-c2cccnc2)cc1 (stereo partly specified)	-5
Cc1ccc(S(=O)(=O)N[C@@H]2CC[C@H](CC(=O)N3CCN(c4ccccc4)CC3)O[C@H]2CO)cc1	-1
O=C(C1=C[C@@H](c2ccc3c(c2)OCO3)C[C@@H](OCCCCO)O1)N1CCOCC1	-2
O=C(N[C@H]1C=C[C@@H](CC(=O)N2CCOCC2)O[C@@H]1CO)c1ccccn1	-1
OC[C@H]1Nc2ccc(-c3ccccc3)cc2[C@@H]2[C@H]1CCN2Cc1ccccc1F	-101*
O=C(Nc1ccccc1)N1C[C@@H]2N[C@H](C1)C2c1ccc(-c2ccccc2F)cc1 (stereo partly specified)	39
SMILES	C diff HTS
CNC(=O)C[C@H]1CC[C@H]2[C@@H](COC[C@@H](O)CN2C(=O)Nc2ccc(Cl)c(Cl)c2)O1	-12
CNC(=O)C[C@@H]1CC[C@@H]2[C@H](COC[C@H](O)CN2C(=O)Nc2ccc(Cl)c(Cl)c2)O1	-12
COc1ccc(S(=O)(=O)N(C)C[C@@H]2Oc3cc(C#CC4CCCC4)ccc3S(=O)(=O)N([C@@H](C)CO)C[C@H]2C)cc1	6
Cc1noc(C)c1NC(=O)Nc1ccc2c(c1)C(=O)N([C@@H](C)CO)C[C@@H](C)[C@H](CN(C)S(=O)(=O)c1ccc(F)cc1)OCCCC[C@@H](C)O2	-4
O=C(C[C@H]1CC[C@@H]2[C@H](COC[C@@H](O)CN2C(=O)Nc2ccc(Cl)c(Cl)c2)O1)NCc1ccc(F)cc1	-7
O=C(Nc1ccc(F)cc1)N1C[C@@H]2N[C@H](C1)C2c1ccc(/C=C/c2ccccc2)cc1 (stereo partly specified)	-100*
O=C(c1ccccn1)N1CC(=O)N2[C@H](CO)[C@@H](c3ccc(C#CC4CCCC4)cc3)[C@H]2C1	-7
C/C=C/c1cnc2c(c1)C(=O)N([C@@H](C)CO)C[C@@H](C)[C@@H](CN(C)C(=O)c1ccc3c(c1)OCO3)O2	10
O=C(C[C@H]1CC[C@H]2[C@@H](COC[C@@H](O)CN2C(=O)Nc2ccc(F)cc2)O1)NC1CCC1	13
Cc1ccc(-c2ccc([C@H]3[C@H]4CN(C(=O)Nc5cccc(F)c5)CCCCN4[C@H]3CO)cc2)cc1	48
CC(C)CC#Cc1ccc([C@H]2[C@@H](CO)N3CCCCN(C(=O)Nc4ccccc4)C[C@@H]23)cc1	-13
O=C(Nc1ccccc1)N1C[C@@H]2N[C@H](C1)C2c1ccc(-c2ccccc2)cc1 (stereo partly specified)	62
CN1C(=O)c2cc(NC(=O)c3cnccn3)ccc2OC[C@H]2O[C@H](CC(=O)N[C@H]3CCN(Cc4ccccc4)C3)CC[C@@H]21	1
C[C@@H]1CN([C@@H](C)CO)S(=O)(=O)c2ccc(/C=C/c3ccccc3)cc2O[C@H]1CN(C)Cc1ccc(C(=O)O)cc1	-97*
COc1ccccc1C#Cc1ccc2c(c1)[C@H]1[C@H](CCN1C(=O)c1ccccc1)[C@H](CO)N2	2
CC(C)CC#Cc1ccc([C@@H]2[C@H]3CN(C(=O)Nc4ccccc4)CCCCN3[C@H]2CO)cc1	57
O=C(C[C@@H]1CC[C@@H]2[C@H](COC[C@@H](O)CN2C(=O)Nc2ccc(Cl)c(Cl)c2)O1)NCc1ccncc1	-96*!
C[C@@H]1CN([C@H](C)CO)C(=O)Cc2cc(NC(=O)c3ccncc3)ccc2O[C@@H]1CN(C)Cc1ccccc1	-1
COc1cccc(-c2ccc3c(c2)[C@@H]2[C@@H](CCN2C(=O)Nc2ccccc2OC)[C@@H](CO)N3C)c1	-97*
CCC(=O)NC[C@H]1N[C@H](CO)[C@@H]1c1ccc(C2=CCCC2)cc1	-4
COc1ccc(-c2ccc(C3[C@H]4CNC[C@@H]3N4C(=O)Nc3ccc(C(F)(F)F)cc3)cc2)cc1 (stereo partly specified)	-99*!
O=C1CN(S(=O)(=O)Cc2ccccc2)C[C@@H]2[C@H](c3ccc(C#CCC4CCCC4)cc3)[C@H](CO)N12	-11
COc1ccc(S(=O)(=O)Nc2ccc3c(c2)C(=O)N([C@H](C)CO)C[C@@H](C)[C@H](CN(C)C(=O)Nc2ccccc2)O3)cc1	-8
O=C(Nc1ccc(C(F)(F)F)cc1)N1C[C@@H]2N[C@H](C1)C2c1ccc(-c2cccnc2)cc1 (stereo partly specified)	-102*!
N#Cc1cccc(-c2ccc3c(c2)[C@H]2[C@H](CCN2C(=O)c2ccncc2)[C@@H](CO)N3)c1	-3

Assay outcomes from PubChem BioAssay.
